# Measured values from PubChem BioAssay (Tox21).
# Results filed as inconclusive are left out. Where a call stands in place of a potency, no number is given. The source made the active and inactive calls. Calls follow the shape of the full dose curve.
# Test: cAMP Responsive Elements (CRE) small molecule agonists, cell-based qHTS assay (AID 1963590)
# Details: CRE-bla HEK293T, beta-lactamase FRET ratio, 3 h; series mostly up to 92.4 µM
# Procedure, shortened: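 HEK 293T cells stably bearing CRE-bla were plated at 2,000 cells per well and rested 18 h. Compounds, positive controls or DMSO were added for 3 h at 37 C. LiveBLAzer B/G substrate was then loaded for 2 h at room temperature.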
row,SMILES,Potency
1,Nc1nc(=O)n([C@@H]2O[C@H](CO)[C@@H](O)[C@@H]2F)cc1I,inactive
2,Cc1cc(C)cc(O)c1,inactive
3,COc1cc(C(=O)N2CCOCC2)cc(OC)c1OC,inactive
4,CCCO,inactive
5,CC12CCC(C1)C(C)(C)C2O (configuration not stated),inactive
6,[O]=[Zr],inactive
7,C1CCC(SSC2CCCCC2)CC1,inactive
8,CCCC[C@H]1CN(CC2CCOCC2)C(=O)OC12CCN(C1(C)CCN(C(=O)c3c(C)ncnc3C)CC1)CC2,inactive
9,Cc1ccccc1S(=O)(=O)O,inactive
10,NC(=O)c1ccc(N)cc1,inactive
11,FC(F)(F)C(Cl)Br (configuration not stated),inactive
12,CCCCCCCCSCCO,inactive
13,Cc1ccccc1C(N)=O,inactive
14,CC12CC3CC(C)(C1)CC(N)(C3)C2,inactive
15,O[C@@H]([C@H](O)[C@H](O)CBr)[C@H](O)CBr,inactive
16,CCOc1ccc(N)c([N+](=O)[O-])c1,inactive
17,CC(=O)NCc1c(I)c(NC(C)=O)c(I)c(C(=O)O)c1I,inactive
18,Nc1cc([N+](=O)[O-])ccc1Cl,inactive
19,Cc1c(C(=O)c2c[nH]n(C)c2=O)ccc(S(C)(=O)=O)c1C1=NOCC1,inactive
20,CC(C[N+](C)(C)C)OC(N)=O (configuration not stated),inactive
21,O=S(=O)(O)c1ccccc1O,inactive
22,Cc1cccc(N(C)C)c1,inactive
23,OCC1CCC(CO)CC1 (configuration not stated),inactive
24,C=CCOC(=O)CCCCCC,inactive
25,CCN(CC)S(=O)(=O)c1ccc(C(=O)O)cc1,inactive
26,NNS(=O)(=O)c1ccc(Oc2ccc(S(=O)(=O)NN)cc2)cc1,inactive
27,O=Cc1ccc(C(=O)O)cc1,inactive
